Experimental data as given in publication PMC4336329 (PLoS ONE, 2015).
The campaign covered roughly 310,000 compounds. About 14,000 (4.5%) showed an effect of 50% or more. The effect is printed as a negative number. The sample as a whole holds a higher share of strong results than the screen did.

Target: human ether-à-go-go-related gene (hERG) potassium channel (human, UniProt Q12809)
Experiment: primary screen, population patch clamp on CHO cells stably expressing hERG; higher = less effect of the substance
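Further: peak tail current of the secondary pulse compared with the same well before compound.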

Chain of human ether-à-go-go-related gene (hERG) potassium channel (Q12809 whole entry, looked up): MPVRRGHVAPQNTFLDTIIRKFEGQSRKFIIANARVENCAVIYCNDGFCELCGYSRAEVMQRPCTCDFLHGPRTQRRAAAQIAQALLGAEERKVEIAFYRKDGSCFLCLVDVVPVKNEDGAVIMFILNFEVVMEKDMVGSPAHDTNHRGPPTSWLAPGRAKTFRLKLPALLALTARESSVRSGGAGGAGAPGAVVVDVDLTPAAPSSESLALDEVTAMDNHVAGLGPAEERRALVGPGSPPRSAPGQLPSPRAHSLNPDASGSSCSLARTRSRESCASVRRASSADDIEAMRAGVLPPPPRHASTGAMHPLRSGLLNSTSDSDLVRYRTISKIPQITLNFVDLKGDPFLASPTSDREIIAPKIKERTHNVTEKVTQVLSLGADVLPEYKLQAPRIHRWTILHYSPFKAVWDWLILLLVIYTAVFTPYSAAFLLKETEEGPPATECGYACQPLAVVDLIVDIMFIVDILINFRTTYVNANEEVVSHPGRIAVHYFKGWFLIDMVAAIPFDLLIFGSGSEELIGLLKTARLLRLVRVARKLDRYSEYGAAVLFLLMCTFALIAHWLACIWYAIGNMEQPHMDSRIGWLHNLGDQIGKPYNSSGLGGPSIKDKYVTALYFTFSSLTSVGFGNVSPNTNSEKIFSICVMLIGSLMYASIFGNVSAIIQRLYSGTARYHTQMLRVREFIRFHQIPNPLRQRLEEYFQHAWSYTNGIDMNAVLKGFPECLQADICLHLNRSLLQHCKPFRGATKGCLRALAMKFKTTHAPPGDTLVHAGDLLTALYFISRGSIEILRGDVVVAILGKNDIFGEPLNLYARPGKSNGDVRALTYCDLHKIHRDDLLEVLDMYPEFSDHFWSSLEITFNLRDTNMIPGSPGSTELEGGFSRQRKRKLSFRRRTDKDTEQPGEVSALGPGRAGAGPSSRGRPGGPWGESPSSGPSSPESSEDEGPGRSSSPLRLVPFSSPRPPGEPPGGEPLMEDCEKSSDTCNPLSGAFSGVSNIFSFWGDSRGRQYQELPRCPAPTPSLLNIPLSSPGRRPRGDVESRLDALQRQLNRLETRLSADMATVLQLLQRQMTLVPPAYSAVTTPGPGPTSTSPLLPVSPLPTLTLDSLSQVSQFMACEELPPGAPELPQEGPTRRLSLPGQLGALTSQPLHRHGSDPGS

| SMILES | hERG current change (%, negative = inhibition) at 10uM [%] |
| --- | --- |
| Cn1c(=O)n(Cc2ccc(F)cc2)c(=O)c2c1nc1n2CCN1Cc1ccco1 | -55.4 |
| CN(C)C(=O)c1cc(C(=O)c2ccc(F)cc2Cl)c[nH]1 | 11.4 |
| Brc1ccc2c(c1)C(c1cccs1)=NNC(c1cccnc1)=N2 | -14.5 |
| O=S(=O)(CCc1nc2ccccc2o1)c1ccc(Cl)cc1 | -7.14 |
| CC(=O)Nc1ccc(NS(=O)(=O)c2ccc(-c3cnc(C4CC4)o3)cc2)cc1 | 3.37 |
| Cc1ccc(-n2c(C)c([N+](=O)[O-])c3ccc(O)c(CN(C)C)c32)cc1 | -23.6 |
| O=C(Oc1ccc(/C=N/NC(=O)c2ccccc2F)cc1)c1ccccc1 | 10.3 |
| O=C(CSc1ncccn1)NCc1ccccc1Cl | -2.63 |
| CCN(CC)CCn1c2c(c(SCC(=O)Nc3cc(C)cc(C)c3)nc1=O)CCC2 | -62.1 |
| CCCCSc1nnc(-c2ccccc2)c2ccccc12 | -37.3 |
| COc1ccc(-c2nc3ccc(C(=O)NCCCN4CCOCC4)cc3nc2-c2ccc(OC)cc2)cc1 | 9.44 |
| CC(=O)Oc1ccc2nc(CN3C(=O)c4ccc([N+](=O)[O-])cc4C3=O)oc(=O)c2c1 | 10 |
| CCn1c(C)[n+](CCOC(C)=O)c2cc(Cl)c(Cl)cc21.[I-] | -8.87 |
| C=CCSc1nnc(CNC(=O)c2ccccc2C)n1C(C)C | 5.68 |
| Cc1nc2c(-c3ccccc3)c(C)nn2c(C)c1CCC(=O)N1CCOCC1 | -33.9 |
| O=C(COC(=O)Cc1ccc(-c2ccccc2)cc1)NCc1ccccc1 | 20.8 |
| Nc1nc(SCc2ccc(Cl)cc2)ns1 | -7 |
| COc1cccc(/C=N/NC(=O)COc2cccc3cccnc23)c1O | 0.232 |
| C[n+]1c2n(c3ccccc31)N=C(c1cc(C(C)(C)C)c(O)c(C(C)(C)C)c1)CS2.[Br-] | -77.6 |
| CCOC(=O)/C(C#N)=C/c1cccc([N+](=O)[O-])c1 | 25 |
| c1ccc2c(c1)Nc1cc3ccccc3cc1S2 | 8.83 |
| Cc1cccc(C)c1NC(=O)CCCSc1nnc(-c2ccc(Cl)cc2)n1-c1ccccc1 | -3.49 |
| COCCCNC(=O)CCc1c(C)nc2c(-c3ccc(F)cc3)c(C)nn2c1C | -38.5 |
| CCN(CC)CCNC(=O)c1cn(CC)c2ccc(S(=O)(=O)N(C)C)cc2c1=O | 11.1 |

| SMILES | hERG current change (%, negative = inhibition) at 10uM [%] |
| --- | --- |
| COc1cccc(NS(=O)(=O)c2ccc3[nH]cc(C(=O)NCCC(C)C)c(=O)c3c2)c1 | 13.9 |
| CCCn1c(N)c(N2CCCCC2)c(=O)n(CC(=O)Nc2ccccc2C)c1=O | 14.6 |
| CC1=C(C(=O)NC(C)c2ccccc2)C2(CCC(C)CC2)OC1=O (stereo not shown) | -4.71 |
| Cc1nc2cc(C(=O)NCCN3CCOCC3)ccc2n1-c1ccc(F)cc1F | -3.86 |
| Cc1sc2nc(CN3CCOCC3)[nH]c(=O)c2c1-c1ccccc1 | 2.19 |
| O=C1c2ccccc2C(=O)N1CCCn1c(=O)oc2ccccc21 | 11.4 |
| CCc1ccc(N(C(=O)c2csnn2)C(C(=O)NC(C)(C)C)c2cccnc2)cc1 (stereo not shown) | 4.59 |
| COCCNC(=O)CN(c1cccc(OC)c1)S(=O)(=O)c1ccc(C)cc1 | -12.2 |
| N#Cc1nc(COc2ccc(F)cc2)oc1N1CCN(Cc2ccccc2)CC1 | -75.3 |
| COc1ccc(CCN(C)CCC(=O)Nc2ccc(C)cc2)cc1OC.Cl | -64.3 |
| O=C(Nc1cc(Cl)ccc1O)c1cc(-c2ccco2)on1 | 8.36 |
| COc1cccc(OC)c1C(=O)Nc1cccc(-n2cnnn2)c1 | 15.7 |
| Cc1noc(C)c1COc1ccc(C(=O)N2CCN(c3ccccc3F)CC2)cc1 | -55 |
| CCOc1ccc(S(=O)(=O)Nc2ccc(C(=O)NCCCN3CCCC3=O)cc2)cc1 | 0.2 |
| COc1ccc(C(=O)N2CCN(Cc3cc(OC)c(O)c(OC)c3)CC2)cc1OC.O=C(O)C(=O)O | 8.89 |
| Cc1ccc(Cl)cc1NC(=O)CN1CCN(C(=O)C2CCCO2)CC1 (stereo not shown) | -29.8 |
| COc1ccc(OC)c(N(CC(=O)N2CCCCC2)S(=O)(=O)c2ccc(OC)c(OC)c2)c1 | 10.6 |
| COc1ccc2cc(CCNC(=O)C(C)C)c(=O)[nH]c2c1 | 13.4 |
| CCN1CCN(C(=O)c2cc3cc(F)ccc3[nH]2)CC1 | -65 |
| Cc1ccccc1-n1c(C)nc2sccc2c1=O | -2.18 |
| Cc1ccc(-c2nn(-c3ccccc3)cc2CO)o1 | -0.28 |
| COCCNC(=O)c1nn2cccnc2c1Cl | -11.3 |
| CN(C)Cc1nc2ccccc2c(=O)n1Cc1nc(-c2cc3ccccc3o2)cs1 | 9.3 |
| COc1ccc(CCn2c(=N)c(C(=O)NCc3ccco3)cc3c(=O)n4cccc(C)c4nc32)cc1 | -75.6 |

| SMILES | hERG current change (%, negative = inhibition) at 10uM [%] |
| --- | --- |
| CC1CC(=O)Nc2ccc([N+](=O)[O-])cc2N1C (stereo not shown) | 7.59 |
| CCOC(=O)N1CCN(C(=O)CN(c2cccc(C(F)(F)F)c2)S(C)(=O)=O)CC1 | -51.1 |
| CC(C)CN(CC(C)C)c1ccc(C=C2C(=O)NC(=S)NC2=O)cc1[N+](=O)[O-] | 9.99 |
| C[n+]1c2n(c3ccccc31)N=C(c1ccc(Cl)cc1)CS2.[Br-] | -69 |
| CCOC(=O)/C(=C/c1ccccc1)NC(=O)c1ccco1 | -7.55 |
| CC(C)(C)c1ccc(C(=O)C2CCCN(C3CCC3)C2)cc1 (stereo not shown) | -18.4 |
| O=C(O)CCC1=C2c3ccccc3CCN2C(=O)CC1 | 9.77 |
| CSc1ccc(C(=O)C2CCCN(C(=O)Cn3cnnn3)C2)cc1 (stereo not shown) | -12.8 |
| COc1ccc(NC(=O)c2ccc(-c3nn(C)c(=O)c4ccccc34)cc2)cc1C(N)=O | 6.4 |
| O=C1c2ccccc2NC(c2cccc(F)c2)N1Cc1ccccc1 (stereo not shown) | -71.1 |
| O=C(NCCCN1CCc2ccccc2C1)Nc1ccc(Br)cc1 | -71.7 |
| COc1ccc(Br)cc1CN1CCN(Cc2c[nH]c3ccccc23)CC1.O=C(O)C(=O)O | -29.2 |
| Cc1onc(-c2c(F)cccc2Cl)c1C(=O)O/N=C(\N)c1ccc([N+](=O)[O-])o1 | -16.8 |
| c1ccc(C2Nc3ccccc3-c3nc4ccccc4n32)cc1 (stereo not shown) | -18.1 |
| O=C(NC1CC1)C1=C[C@@H](c2ccc(Br)cc2)C[C@@H](OCc2ccc(CO)cc2)O1 | -56.4 |
| Nc1cccc(S(=O)(=O)Nc2ccccc2)c1 | 25.5 |
| CCCCC(NC(=O)c1cccc(Br)c1)C(=O)O (stereo not shown) | 9.42 |
| Cn1c(SCc2ccccc2)nnc1-c1ccc2nonc2c1 | -9.18 |
| COc1cc(CN2CCN(Cc3ccc(SC)cc3)CC2)cc(OC)c1O.O=C(O)C(=O)O | -67.9 |
| O=C(O)C(O)C(O)C(=O)O.O=C(c1ccc(F)cc1)C1CCN(CCn2c(=O)[nH]c3ccccc3c2=O)CC1 | -51.8 |
| NC(=O)C1(N2CCCCC2)CCN(CC(=O)Nc2cc(Cl)ccc2Cl)CC1 | -72 |
| O=C1NCC(COc2cccc3ccccc23)O1 (stereo not shown) | 13.3 |
| CCCCCCOC(=O)C(C#N)c1nc2ccccc2nc1N1CCOCC1 (stereo not shown) | 1.23 |
| CC(NC(=O)c1ccc(OC2CCN(Cc3ccccn3)CC2)cc1)c1nccs1 (stereo not shown) | -10.3 |

| SMILES | hERG current change (%, negative = inhibition) at 10uM [%] |
| --- | --- |
| CC(C(=O)N(C)CC(=O)Nc1ccccc1C(F)(F)F)N1C(=O)c2ccccc2C1=O (stereo not shown) | -10.7 |
| NC(=O)c1nsc(C(=O)N(c2ccc(F)cc2)C(C(=O)NC2CCCC2)c2ccncc2)c1N (stereo not shown) | -0.193 |
| Cc1ccc(C)c(C(=O)COC(=O)c2cc(Cl)nc3ccccc23)c1 | 26.4 |
| CCCn1nnnc1SCC(=O)Nc1cccc(NC(=O)c2ccco2)c1 | -34.8 |
| COc1ccc(S(=O)(=O)N2CCCCCC2)cc1NC(=O)c1ccccc1 | 10.5 |
| O=C(Nc1ccnn1C1CCN(Cc2ccc(Cl)cc2)CC1)C1CCCC1 | -63.6 |
| CCNc1nc(NCC)nc(N/N=C/c2ccccc2)n1 | 4.81 |
| COc1cc(C(=O)NC(=S)NCc2ccco2)cc(OC)c1OC | 1.74 |
| O=C(NC1CC1)c1cc2c(s1)-c1ccccc1OC2 | 12.6 |
| COc1cc(/C=N/NC(=O)COc2ccc(-n3cnnn3)cc2)ccc1OCC(N)=O | 17.3 |
| CCCc1[nH]nc2c1C(Cc1ccccc1)C(C#N)=C(N)O2 (stereo not shown) | 0.432 |
| Cc1ccc(-c2noc(CSc3ccccc3)n2)cc1 | 10.2 |
| Cc1cc2[nH]c(=O)c(=O)[nH]c2cc1S(=O)(=O)Nc1cccc(Cl)c1C | -0.165 |
| O=C1COc2ccc(S(=O)(=O)NCCc3ccccc3)cc2N1 | 10.7 |
| CCOCCCNC(=O)Cc1ccc(-n2c(CC)nc3cccnc32)cc1 | -8.18 |
| COc1ccc(C(=O)N2CCC(C(=O)Nc3ccc(OC)c(OC)c3)CC2)cc1 | 1.37 |
| COC(=O)c1ccc(COc2cccc3c2CCN(Cc2cccc(C)c2)C3=O)o1 | -3.41 |
| CN1CCC(Oc2ccc(Sc3ccccc3)cc2)CC1.Cl | -67 |
| CC(C)c1ccc(/C=C(\NC(=O)c2ccccc2)C(=O)NCCCN2CCOCC2)cc1 | -71.4 |
| Cc1ccc(NC2c3ccccc3C(=O)N2CCN2CCOCC2)cc1 (stereo not shown) | -12.9 |
| Cc1oc(S(=O)(=O)N2CCCCC2)cc1NC(=O)Nc1ccc(F)cc1 | 3.43 |
| Cn1cnc(S(=O)(=O)N2CCN(c3cccc(C(F)(F)F)c3)CC2)c1 | 7.43 |
